Sampled rows, rich in hits. Any-hit rate of the full collection: about 11%.
ALDH1A1 inh – ALDH1A1 (human) enzyme inhibition. P00352. Purified ALDH1A1, NADH fluorescence, propionaldehyde substrate. Potency, µM (series often up to 75.3 µM), without a hit: at the highest dose activity, negative = inhibition, actives largely listed as inhibitors. hit rate 7.3% among 220,000. AID 1030;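 further: potency means the concentration at half of the fitted maximal effect; plate controls were no enzyme wells and a reference inhibitor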
Target sequence (P00352 whole entry, looked up): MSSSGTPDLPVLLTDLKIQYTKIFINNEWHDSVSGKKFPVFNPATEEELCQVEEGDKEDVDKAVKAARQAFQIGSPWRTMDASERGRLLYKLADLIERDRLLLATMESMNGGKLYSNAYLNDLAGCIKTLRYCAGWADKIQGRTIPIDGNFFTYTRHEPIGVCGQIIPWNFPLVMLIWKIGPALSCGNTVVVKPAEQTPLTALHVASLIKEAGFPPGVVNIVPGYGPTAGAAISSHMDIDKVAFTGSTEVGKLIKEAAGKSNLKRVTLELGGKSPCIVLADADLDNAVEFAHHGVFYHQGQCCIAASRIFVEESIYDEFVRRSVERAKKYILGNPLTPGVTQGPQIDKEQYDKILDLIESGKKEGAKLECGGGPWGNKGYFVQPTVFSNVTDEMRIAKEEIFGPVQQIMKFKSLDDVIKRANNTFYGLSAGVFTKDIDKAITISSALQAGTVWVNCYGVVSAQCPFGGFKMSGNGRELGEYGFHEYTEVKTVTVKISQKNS
HPGD inh – inhibitors of human 15-hydroxyprostaglandin dehydrogenase (HPGD) | hit rate 4.3% among 150,000 | P15428 | Potency, µM, for the others: at the highest dose activity change, negative = inhibition, most hits filed as inhibitors | purified HPGD, NADH fluorescence kinetic, PGE2 substrate; further: potency means the concentration at half of the fitted maximal effect
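20 nM HPGD preincubated 15 min at room temperature with compound in 50 mM Tris-HCl pH 8, 0.01% Tween 20. Started with 1 mM NAD+ and 30 uM prostaglandin E2; NADH fluorescence (360/450 nm) read 5 times over 30-s intervals, last minus first.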
PNC assembly inh – blocks assembly of the perinucleolar compartment. PC3M PTB-GFP, PNC prevalence imaging, 16 h; hits give low values. activity change (PNC), negative = inhibition, % at 10 µM. hit rate 3.1% among 140,000. AID 2417;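 active means readout at or below -70, meaning at least 70% loss of cells showing the perinucleolar compartment, a nuclear body marking cancer cells; inconclusive means readout between -30 and a set limit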;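 further: plate controls were DMSO wells for no effect and camptothecin positive control wells for full effect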
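Compounds are pinned in duplicate onto adhered PC3M cells stably expressing GFP-tagged PTB and incubated 16 h at 37 C. Cells are then fixed, nuclei stained with Hoechst, and PNC-positive cells counted.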
* = called active by the depositor; [ ] = remark or other dose. Unless noted, the call rests on the fitted dose curve; in most records, active means well fitted inhibition curve with a large enough effect (not every such curve was filed as active); inconclusive means small, poorly fitted or top-dose-only effect, or another doubt; inactive means no such curve, though single readings can be large or run the other way. Unless noted, on the % scale 0 is the no-effect control and ±100 the full control effect.

Screening CC(=O)N1CCC2(CCN(Cc3ccccc3)CC2)CC1 returned ALDH1A1 inh 2.8% and HPGD inh 0.4%.
`COc1ccc(C(=O)CN2C(=O)C(C)(C)Oc3ccc(C(=O)N4CCCCCC4)cc32)cc1` gave ALDH1A1 inh -9.3%, HPGD inh 8.91µM* and PNC assembly inh -25.1.
Cn1nc(-c2ccc3c(c2)OCCO3)c2ccccc2c1=O was read as ALDH1A1 inh -8.5%.
For Cc1cc(Cl)ccc1OC(C)C(=O)N1CCCN(C(=O)C(C)Oc2ccc(Cl)cc2C)CC1 (stereo unspecified) the results were ALDH1A1 inh 3.0%, HPGD inh -5.1% and PNC assembly inh 44.9.
Screening Cn1c(=O)c(=O)n(C)c2cc(S(=O)(=O)N3CCc4ccccc43)ccc21 returned ALDH1A1 inh 2.6%, HPGD inh -5.8% and PNC assembly inh inconclusive.
Screening CC(C)Oc1ccc(N2CC(C(=O)Nc3ccc(N4CCOCC4)cc3)CC2=O)cc1 (stereo unspecified) returned ALDH1A1 inh inconclusive, HPGD inh -19.3% and PNC assembly inh 53.5.
Cc1ccc(C(=O)NC2CCCCCC2)o1 was read as ALDH1A1 inh -4.0%, HPGD inh 25.1µM* and PNC assembly inh 38.2.
CCN1CCN(Cc2nc3c(c(=O)n(C)c(=O)n3C)n2Cc2ccccc2Cl)CC1 was read as ALDH1A1 inh -0.3%, HPGD inh -11.0% and PNC assembly inh -18.5.
For Cc1ccc(NC(=O)COC(=O)c2ccc([N+](=O)[O-])s2)c(C)c1 the results were ALDH1A1 inh inconclusive, HPGD inh 0.4% and PNC assembly inh inconclusive.
For CO[C@@H]1COC(=O)[C@H]2CCCN2C(=O)[C@@H](C)COC(=O)C/C=C\[C@H]1C the results were ALDH1A1 inh 2.4%[13.5 µM].
Screening S=C(NCc1ccncc1)Nc1cccc(Cl)c1 returned ALDH1A1 inh -2.4%, HPGD inh -0.6% and PNC assembly inh inconclusive.
Screening COc1ccc(S(=O)(=O)N(C)C)cc1NC(=O)CSc1nncs1 returned ALDH1A1 inh -11.1%.
`O=C1c2ccccc2S(=O)(=O)N1CC(O)COc1ccc(Cl)cc1` (stereo unspecified) gave ALDH1A1 inh inconclusive and PNC assembly inh -16.7.
For COc1ccc(NC(C)=O)cc1CNC(=O)COc1c(C)c(C)cc(C)c1C the results were ALDH1A1 inh 5.1%, HPGD inh 3.5% and PNC assembly inh inconclusive.
For CC1CCN(S(=O)(=O)c2ccc3c(c2)oc(=O)n3CC(=O)N2c3ccccc3CC2C)CC1 (stereo unspecified) the results were ALDH1A1 inh 5.1%, HPGD inh -8.8% and PNC assembly inh -11.0.
For Fc1ccccc1CSc1ncnc2sc3c(c12)CCCC3 the results were ALDH1A1 inh inconclusive, HPGD inh -16.6% and PNC assembly inh 148.7.
`O=C(C1CCN(C2CC(=O)N(c3cccc(Cl)c3)C2=O)CC1)N1CCCC1` (stereo unspecified) gave ALDH1A1 inh 3.16µM*, HPGD inh -19.7% and PNC assembly inh -18.3.
CC(OC(=O)CCc1nc2ccccc2[nH]c1=O)c1ccccc1 (stereo unspecified) was read as ALDH1A1 inh -13.8%.
Screening CCCN1CCN(C(=S)Nc2sc(CC)cc2C(=O)OC)CC1 returned ALDH1A1 inh -7.5%.
COc1cc(/C=N/NC(=S)NC2CC3C=CC2C3)cc(OC)c1OC (stereo unspecified) was read as ALDH1A1 inh 2.51µM*.
Screening COc1cc(NC(=O)c2ccccc2)c(OC)cc1NC(=O)CN1CCOCC1 returned ALDH1A1 inh 1.1%, HPGD inh -15.4% and PNC assembly inh -29.3.
`CCOC(=O)c1oc2ccc(CNC(C)(C)C)c(Cl)c2c1C` gave ALDH1A1 inh -10.7%, HPGD inh -10.9% and PNC assembly inh -118.9*.
Screening O=c1c2ccccc2nc(SCc2nnc(-c3ccccc3Br)o2)n1-c1ccccc1 returned ALDH1A1 inh 1.9%, HPGD inh -6.2% and PNC assembly inh 11.5.
Screening O=S(=O)(/N=C(/NS(=O)(=O)c1ccccc1)c1ccccc1)c1ccccc1 returned ALDH1A1 inh -5.8%.
CCCCCn1c(CN2CCN(c3cccc(Cl)c3)CC2)nc2c1c(=O)[nH]c(=O)n2C was read as ALDH1A1 inh inconclusive, HPGD inh -0.9% and PNC assembly inh 36.1.
Screening CN(C)CCSc1nnc2[nH]c3ccccc3c2n1 returned ALDH1A1 inh -5.3%, HPGD inh -15.6% and PNC assembly inh 54.8.
Screening Cn1c(N)c(C(=O)Nc2ccc3ccccc3c2)sc1=S returned ALDH1A1 inh 12.6µM*, HPGD inh 8.91µM* and PNC assembly inh -9.8.
For COC(=O)c1ccc(O)c(Sc2cc(C(=O)OC)ccc2O)c1 the results were ALDH1A1 inh 12.6µM*, HPGD inh 3.98µM* and PNC assembly inh 41.2.
For CCOC(=O)C1=C(N)OC2=C(C(=O)CC(C)(C)C2)C1c1cc(CSc2nnnn2C)cs1 (stereo unspecified) the results were ALDH1A1 inh 1µM*.
CC(=O)Nc1ccc(C2=NN(Cc3nnc(-c4ccccc4)o3)C(=O)SC2)cc1 was read as ALDH1A1 inh -10.0%, HPGD inh 5.01µM* and PNC assembly inh -15.1.
`O=C(NN1C(=O)C2CC=C(Cl)CC2C1=O)c1ccncc1` (stereo unspecified) gave ALDH1A1 inh 5.4%.
Screening CCCSc1nc(O)c(C(c2ccc(OC)c(O)c2)c2c(O)nc(SCCC)n(C)c2=O)c(=O)n1C returned ALDH1A1 inh inconclusive, HPGD inh -25.0% and PNC assembly inh -23.0.
`Cc1[nH]c2ccccc2c1C(=O)COc1ccccc1` gave ALDH1A1 inh -1.8%.
`Cc1noc(NS(=O)(=O)c2ccc(NC(=O)CS(=O)(=O)c3ccccc3)cc2)c1C` gave ALDH1A1 inh -1.5%, HPGD inh -5.3% and PNC assembly inh 4.3.
CCN(CC)S(=O)(=O)c1cccc(C(=O)N2CC(O)CC2C(=O)OC)c1 (stereo unspecified) was read as ALDH1A1 inh 11.9%, HPGD inh 0.3% and PNC assembly inh -23.1.
Screening O=C(O)c1cc(C(F)(F)F)nc2c(C(F)(F)F)cccc12 returned ALDH1A1 inh 9.4% and HPGD inh -5.7%.
Screening O=C(Nc1ccon1)c1csc2ccccc12 returned ALDH1A1 inh inconclusive, HPGD inh 25.1µM* and PNC assembly inh -22.6.
Screening CC(=O)C1C(=O)CC(C)(O)C(C(C)=O)C1c1ccc(N(C)C)cc1 (stereo unspecified) returned ALDH1A1 inh 3.16µM*, HPGD inh 0.1% and PNC assembly inh inconclusive.
`O=[N+]([O-])c1cccc(/C=N/Nc2nc(NCc3ccccc3)nc(N3CCOCC3)n2)c1O` gave ALDH1A1 inh -5.8%.
Screening CN(CCN1CCOCC1)Cc1nc(-c2ccccc2)no1 returned ALDH1A1 inh -9.3%.
For CCOC(=O)Cc1nnc(NC(=O)C(CC)Sc2nncn2C)s1 (stereo unspecified) the results were ALDH1A1 inh -11.2%, HPGD inh -16.5% and PNC assembly inh -85.3*.
COc1ccc(S(=O)(=O)NC(C)C(=O)Nc2cccc(C(C)=O)c2)cc1 (stereo unspecified) was read as ALDH1A1 inh -12.6%, HPGD inh -10.3% and PNC assembly inh -111.7*.
`CCn1c(SCc2ccc(C(=O)OC)o2)nc2sc3c(c2c1=O)CCCC3` gave ALDH1A1 inh -7.5%, HPGD inh -9.5% and PNC assembly inh 24.4.
O=C(NCC1CCCO1)C(=O)c1c[nH]c2ccccc12 (stereo unspecified) was read as ALDH1A1 inh 2.9%.
CCCC(=O)Nc1cccc(-c2nc3ccccc3o2)c1 was read as ALDH1A1 inh -8.6%, HPGD inh -23.4% and PNC assembly inh -106.5*.

High-throughput results as filed in PubChem.
